HTT cytoprotect – protects HTT-Q103 PC12 cells, measured by ATP | PC12 HTT-Q103 induced, cytoprotection, ATP luminescence, 40 h | 0.14% of 230,000 active | AID 1471 | Potency, µM (titrated, usually from 56.4 µM), without a hit: cytoprotection (ATP increase), usual class: activators; note: potency is the fitted concentration of half-maximal effect; % of control where 0% means no effect; nearly all actives have a fitted effect of over 45% in size
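ATP quantification (ATPlite) reports survival of PC12 cells in which tebufenozide, 100 nM final, switches on Htt exon 1 with 103 glutamines linked to GFP; compounds are titrated.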
PNC inhibitor – inhibitors of perinucleolar compartment assembly; PC3M PTB-GFP, PNC prevalence imaging, 16 h; active compounds read low; 3.1% of 140,000 active; activity change (PNC), negative = inhibition, % at 10 µM; AID 2417;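 active = readout at or below -70, meaning at least 70% loss of cells showing the perinucleolar compartment, a nuclear body marking cancer cells; inconclusive = readout between -30 and a set limit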;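 note: plate controls were DMSO wells for no effect and camptothecin positive control wells for full effect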
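PC3M cells stably expressing PTB-GFP, 750–1000 cells/well, treated 16 h at 37 °C with compound (23 nl of library stock), in duplicate. After paraformaldehyde fixation and Hoechst stain, imaged at 20x; PNC prevalence scored by image analysis.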
HTT aggregate – reduces HttQ103-GFP aggregates in PC12 cells | AID 1688 | PC12 HttQ103-GFP aggregates, Acumen cytometry, 40 h | Potency, µM (highest dose often 46.1 µM), inactives show at the top dose activity change, negative = inhibition, most hits filed as inhibitors | 1.1% of 220,000 active; note: potency is the fitted concentration of half-maximal effect; % is set by controls: 0 for no effect and ±100 for the full control effect; nearly all actives have a fitted effect of over 60% in size
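Huntingtin Q103 exon 1–GFP aggregates in induced PC12 cells (100 nM tebufenozide) were quantified by cytometry from lysates, with compounds dosed in titration.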
Active calls of the source: *; u = inconclusive; x = no result given; [ ] = another dose, or the depositor's remark. Shown is part of a subset that was picked to be rich in hits. Unless noted, calls come from the whole dose curve; as a rule, active = well fitted curve in the direction sought with a large enough effect; inconclusive = small, poorly fitted or top-dose-only effect, or another doubt; inactive = no such curve, though single readings can be large; an effect the other way counts as inactive or inconclusive.

SMILES	HTT cytoprotect	PNC inhibitor	HTT aggregate
CC(SCC(=O)NC(C)C1CC2CCC1C2)C(=O)O (centres undefined)	0.891µM*	26.4	16.0%
O=C(Nc1ccccc1)N(O)c1ccc(Cl)cc1	1.2%[10 µM]	14.0	4.1%
Cc1cnc(NC(=O)CN2CCN(c3ccccc3F)CC2)s1	13.8%[10 µM]	-16.0	-1.2%
Nc1ncnc(Nc2ccc(F)cc2)n1	x	-90.5*	3.0%
Cc1ccc(-c2csc3ncnc(OCC(=O)NC(=O)NCc4ccco4)c23)cc1	-31.3%	-124.8*	-18.2%
CS(=O)(=O)N1CCN(CCN2C(=O)c3cccc4cccc(c34)C2=O)CC1	-12.5%[10 µM]	x	-0.6%[9.22 µM]
O=C(Nc1ccc2c(c1)OCCO2)N1CCOCC1	-87.3%	x	-13.8%
Cc1ccc(S(=O)(=O)Nc2ccc(Cl)cc2)cc1NC(=O)c1cc2c(s1)CCCC2	37.8%[10 µM]	54.8	u
O=c1c2ccccc2nc(-c2ccc(Cl)c(Cl)c2)n1O	-1.1%[10 µM]	-3.0	u
O=c1cc(-c2ccccc2Cl)oc2ccc([N+](=O)[O-])c(O)c12	u	43.2	u
O=C(O)c1nn(-c2ccccc2)nc1-c1nn(-c2ccccc2)nc1C(=O)O	8.1%	35.8	9.9%
CCCNC(=O)c1nnsc1S(=O)(=O)c1ccc(Cl)cc1	-143.7%	x	u
COc1cccc(-c2nc(NC(C)(C)C)c3ccccc3n2)c1O	-31.1%	-16.4	35.5µM*
CCCCCn1c(CN2CCN(C(=O)c3ccco3)CC2)nc2c1c(=O)n(C)c(=O)n2C	5.6%[10 µM]	x	6.0%[9.22 µM]
C(=N\Nc1nc(-c2cccnc2)nc2ccccc12)/c1ccccc1	-8.8%[10 µM]	x	-10.1%[9.22 µM]
CCC(C)NC(=O)C1CCCN1S(=O)(=O)c1ccc(Cl)cc1 (centres undefined)	24.2%[10 µM]	-118.9*	-2.9%
Cc1nn(CC(C)C)c(=S)[nH]c1=O	16.0%	-83.4*	17.8%
CCCn1c(=N)n(CC(O)COc2cccc(C)c2)c2ccccc21 (centres undefined)	-40.3%	23.1	-6.8%
CCCCCC1C/C(=N\O)C=C(C)C1C(=O)OC (centres undefined)	11.4%[10 µM]	x	12.6%[9.22 µM]
CC1=CN2C(=NC(=O)CC2(C)C(=O)N(CC(=O)NC2CCCC2)c2ccccc2C)C=C1 (centres undefined)	-7.2%[10 µM]	-100.0*	8.5%
Cn1nnnc1SCC(=O)N(C1CCCCC1)C1CCS(=O)(=O)C1 (centres undefined)	x	x	25.8%
Fc1cccc(Nc2ncnc3c2cnn3-c2ccccc2)c1	8.2%[10 µM]	x	-6.9%[9.22 µM]
CCCn1nnnc1SCC(=O)NCc1ccc2c(c1)OCO2	-7.9%[10 µM]	-21.9	0.0158µM*
O=C(O)c1cccc(OCc2ccccc2Cl)c1	-14.4%	u	-14.1%
CCN(CC)Cc1c(O)ccc2c(=O)c(Oc3ccccc3OC)coc12	13.7%	-80.1*	10.9%
SMILES	HTT cytoprotect	PNC inhibitor	HTT aggregate
CCc1ccc(OCCCOc2ccc(C=O)cc2)cc1	-8.8%[10 µM]	-10.0	-6.8%
CC(C)Sc1nnc(Cn2c(=O)sc3ccccc32)n1-c1ccccc1	29.6%[10 µM]	-25.9	-30.0%
Cc1cccc(-n2c(=O)[nH]c3c(C(N)=O)nc(C(C)C)nc32)c1	12.8%[10 µM]	-100.0*	-6.1%
COc1ccc(-n2c(=O)c(-c3ccc(F)cc3)nc3cnc(N4CCOCC4)nc32)cc1	-36.2%	x	x
CCOC(=O)c1c(C)c(-c2ccccc2)n(CC(=O)N2CCCC2)c1C	-9.2%	17.6	-6.2%
O=C1CSC(c2ccccc2F)N1c1cc(Cl)ccc1O (centres undefined)	-18.7%	1.1	21.9%
COC(=O)c1ccc(COC(=O)C(CCS(C)(=O)=O)N2C(=O)c3ccccc3C2=O)cc1 (centres undefined)	-4.1%[10 µM]	-104.2*	u
Cc1sc(NC(=O)c2ccccc2)c(C#N)c1-c1ccccc1	-2.2%[10 µM]	u	-18.0%
Cc1ccc(Cl)cc1NC1=C/C(=N\S(=O)(=O)c2cccs2)c2ccccc2C1=O	-95.8%[10 µM]	-3.4	1.58µM*
Cc1ccc(Cn2nnnc2CN2CCC(O)(c3ccccc3F)CC2)cc1	-7.5%[10 µM]	-100.0*	4.3%
Cc1ccc(C)c(-n2nnnc2SCC(=O)NNC(=O)c2ccco2)c1	9.0%[10 µM]	x	4.2%[9.22 µM]
O=C(CCC(=O)N1CCc2ccccc21)N1CCc2ccccc21	5.7%	x	x
Cc1c(C2C(C#N)=C(N)N(c3cccc([N+](=O)[O-])c3)C3=C2C(=O)CCC3)cnn1C (centres undefined)	1.5%[10 µM]	x	-10.5%[9.22 µM]
CC(C)(C)C(=O)NC(=S)NNC(=O)c1ccc(-c2ccccc2)cc1	u	x	8.91µM*
CC1CN(c2ccc(S(=O)(=O)N3CCOCC3)cn2)CC(C)O1 (centres undefined)	9.8%	8.2	-7.9%
COc1ccccc1N1CCN(C(=O)c2cc3c(=O)n(C)c4ccccc4c3n2C)CC1	-13.9%	-88.3*	-0.5%
OC(COc1ccccc1)CN1C2=NCCCN2c2ccccc21 (centres undefined)	9.5%[10 µM]	0.3	-3.4%
COc1ccc2c(c1)CCc1cnc(N)nc1-2	-49.9%	x	u
CCOc1ncccc1C(=O)OC(C)C(=O)Nc1ccc(CC)cc1 (centres undefined)	27.2%	x	11.7%
CCn1cc(C(=O)N2CCN(C(=O)c3ccco3)CC2)c2cc(OC)c(OC)cc2c1=O	-6.3%[10 µM]	u	6.2%
O=c1[nH]c(NCCO)nc2c1C1(CCCCC1)Cc1ccccc1-2	-10.4%	27.9	-15.5%
C1CSC2(N1)C1CC3CC(C1)CC2C3 (centres undefined)	1.58µM*	-5.4	x
O=S(=O)(Nc1nc2ccccc2nc1N1CCc2ccccc2C1)c1ccc(Br)cc1	-38.4%[10 µM]	0.3	7.08µM*
Nc1ccc(C(=O)C[C@H](N)C(=O)O)cc1O	12.2%[10 µM]	x	x
Cc1ccc(C(=O)CSc2nc(C)cc(C)c2C(N)=O)cc1	-13.1%[10 µM]	-87.8*	-15.6%
SMILES	HTT cytoprotect	PNC inhibitor	HTT aggregate
COc1cccc(/C=N/n2c(-c3ccco3)nc3ccccc3c2=O)c1	-9.4%[10 µM]	-28.5	-5.9%
Cc1ccc(S(=O)(=O)CCC(=O)OCc2ccc(S(=O)(=O)C(C)C)cc2)cc1	-41.0%	x	-10.1%[9.22 µM]
CCCCCCN1C2=NCCN2c2ccccc21	7.2%	-107.1*	0.0%
O=C(CCl)Nc1cc(SCC(O)CO)cc([N+](=O)[O-])c1 (centres undefined)	-78.1%[10 µM]	x	2.82µM*
COC(=O)c1c(NC(=O)c2ccco2)sc(C(=O)N(C)C)c1C	-23.2%[10 µM]	-100.0*	0.2%
C=CCNCC(=O)N1N=C(c2ccc3ccccc3c2)CC1c1ccc(OC)cc1 (centres undefined)	-2.5%[10 µM]	x	12.6µM*
O=[N+]([O-])c1ccccc1-c1cc(-c2ccccc2O)n[nH]1	11.3%[10 µM]	-83.4*	7.7%
COC(=O)CSc1nnc(CNc2ccc(F)cc2)o1	4.0%	9.0	-4.6%
Cc1nc2cnc(OCc3ccccc3)nc2n(CCC#N)c1=O	-118.4%	x	x
O=C(c1ccco1)N1CCN(c2ncnc3sc4c(c23)CCC4)CC1	-2.7%	u	-27.2%
CCOc1cnn(-c2cc(Oc3ccc(C)cc3)ncn2)c(=O)c1Cl	-0.7%[10 µM]	-15.8	3.8%
